The source of these data is the supplement of paper PMC10127200.

Counter-ions that a name gives are not always drawn.

What all share (test): Euclidean distance of Cell Painting phenotypic profile (signed KS, 77 features) to DMSO centroid (dimensionless distance); 5 or 10 uM (library dependent); higher = stronger phenotypic change vs DMSO (phenoactivity)
Conditions in all cases: 48 h

Assay [1] deals with 786-O. Put shortly: (§1)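 Stained cells were imaged confocally at 20X with 9 fields per well, after 48 h of exposure to library compounds at 10 or 5 uM (set by library; 0.1% DMSO final). The cells were five cancer lines and a healthy fibroblast line. From the images, Harmony extracted 77 features, each expressed as a signed Kolmogorov-Smirnov statistic relative to same-plate vehicle wells. Phenoactivity is measured as Euclidean distance to the median vehicle profile, using plate-position-corrected, correlation-weighted profiles averaged across replicates at the top dose.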

The test system of assay [2] is A549. Put shortly: as §1
Assay [3] deals with FB. Put shortly: as §1
Assay [4] has as its system HEPG2. Put shortly: as §1
Assay [5] relates to OVCAR4. Put shortly:
as §1

`Oc1ncnc2[nH]ncc12` [Allopurinol]: the Euclidean distance in assay [1] is 1.04; in assay [2], 0.955; in assay [3], 1.01; in assay [4], 0.506; in assay [5] it was 1.21.

In the case of `C[C@]12C=CC(=O)C=C1CC[C@H]1[C@@H]3C[C@@H](O)[C@](O)(C(=O)CO)[C@@]3(C)C[C@H](O)[C@@]12F` [Triamcinolone], the Euclidean distance amounted to 0.975 in assay [1]; 1.88 in assay [2]; 1.81 in assay [3]; 1.35 in assay [4]; 1.94 in assay [5].

Consider `C=C(C)[C@@H]1CC=C(CO)CC1` [Perillyl alcohol], for which the Euclidean distance in assay [1] was determined as 0.887; in assay [2], 0.815; in assay [3] it was 0.953; in assay [4], 1.09; in assay [5], 1.74.

For `CN(CCOc1ccc(NS(C)(=O)=O)cc1)CCc1ccc(NS(C)(=O)=O)cc1` [Dofetilide], the Euclidean distance came to 0.968 in assay [1]; 1.19 in assay [2]; 1.24 in assay [3]; 0.609 in assay [4]; 1.02 in assay [5].

`CCOCCn1c(N2CCCN(C)CC2)nc2ccccc21` [Emedastine]: the Euclidean distance was 0.676 in assay [1]; 0.686 in assay [2]; 0.988 in assay [3]; 0.905 in assay [4]; 0.553 in assay [5].

In the case of `CCOC(=O)[C@H](CCc1ccccc1)N[C@H]1CCc2ccccc2N(CC(=O)O)C1=O` [Benazepril], the Euclidean distance in assay [1] was determined as 0.912; in assay [2] it was 0.486; in assay [3], 0.851; in assay [4] it was 0.54; in assay [5], 1.04.

For the molecule `COc1ccc(CN(CCN(C)C)c2ccccn2)cc1` [Pyrilamine Maleate], the Euclidean distance in assay [1] turned out to be 0.832; in assay [2], 0.864; in assay [3], 1.11; in assay [4], 0.605; in assay [5] it was 1.5.

With `Cc1ncc([N+](=O)[O-])n1CC(C)O` (stereo not given) [Secnidazole], the Euclidean distance is 1.02 in assay [1]; 0.496 in assay [2]; 0.982 in assay [3]; 1.12 in assay [4]; 0.655 in assay [5].

With `Nc1nc2cc(-c3ccc4ncc(C(=O)N5CCOCC5)n4c3)ccc2o1` [Serabelisib (INK-1117.MLN-1117.TAK-117)], the Euclidean distance in assay [1] was determined as 1.02; in assay [2] it was 1.76; in assay [3], 2.6; in assay [4] it was 1.39; in assay [5], 1.61.
